For 107 compounds, INHIBITION results are on record in ChEMBL document CHEMBL4513216, “Probing the Open Global Health Chemical Diversity Library for Multistage-Active Starting Points for Next-Generation Antimalarials” (ACS Infect Dis, 2020).

Each structure is given as a SMILES string. Out of some 69,000 compounds screened, about 8,600 (12%) showed an effect of 50% or more. Only a selection was taken, and strong results are over-represented in it overall.

The test system of this test is Plasmodium berghei. In words: Screen against P. berghei liver stage (PbLuc), transformed with Luciferase, at 10uM. Type of test: functional, HepG2. The settings on record: tested at 10 uM.
Regarding `Cn1cc(CN2CCc3ncnc(N4CCOCC4)c3CC2)cn1`, the INHIBITION is given as 5.36%.
For `COC(=O)CC(c1cccc(OC(F)F)c1)c1oc(C)cc(=O)c1O` (configuration not stated), the INHIBITION stood at 21.5%.
Consider `COc1ccc(CCN(C)CCS(=O)(=O)c2ccc(Cl)cc2)cc1OC`, for which the INHIBITION came out at 63.7%.
Turning to `Fc1ccc2[nH]c(C3CCCN3Cc3c[nH]cn3)nc2c1` (configuration not stated), the INHIBITION is on record as 42.6%.
As to `CCC12CN3CC(CC)(CN(C1)C3c1[nH]c(=O)[nH]c(=O)c1C)C2=O` (configuration not stated), the INHIBITION came to 11.1%.
As to `COc1nc(C)c(C(=O)NCc2cc(N3CCOCC3)ncn2)s1`, the INHIBITION is reported as 34%.
`Cc1ccc(C(=O)N2CCCC(NC(=O)C(C)C)C2)c(O)c1` (configuration not stated): the INHIBITION is 54.4%.
The result for `OC(COCc1ccccc1)CN1CC(n2cccn2)C1` (configuration not stated) reads 39.6%.
As for `CN[C@@H](CO)C(=O)NCc1cc2n(n1)CCCN(C1CCCCC1)C2`, the INHIBITION is recorded as 12.5%.
As to `O=C1CN(CCS(=O)(=O)c2ccc(Cl)cc2)CCN1`, the INHIBITION is recorded as 14%.
With `O=C(C1CC1)N1CCC(Nc2nc(O)cc(-c3ccsc3)n2)CC1`, the INHIBITION is listed as -5.78%.
On to `CC(C)Cc1nc(CN(C)c2cc(C(C)C)nc3ccnn23)no1`, for which the INHIBITION was -30.6%.
On to `O=C(CN1CCCC1c1nc2cc(F)ccc2[nH]1)NCc1ccccn1` (configuration not stated), for which the INHIBITION was 50.1%.
Next, `Cc1ccc(OCC(C)NS(C)(=O)=O)cc1` (configuration not stated): -1.7%; `COc1cc(CNCC(O)c2ccc(C)cc2)cc2c1OCCO2` (configuration not stated): 21.8%; `CCCc1cnc(C)nc1N1CCC(Cn2cc(CN(C)C)nn2)CC1`: -16.1%.
As to `CC1CN(C)CCN1CC(=O)NCCOc1ccc(Cl)cc1` (configuration not stated), the INHIBITION came to 35.95%.
`Cn1nccc1NC(=O)CN1CCc2sccc2C1`: the INHIBITION was determined as 18.6%.
Regarding `Cc1ccc(C2NC(=O)c3cc(C(C)C)sc3N2)cc1` (configuration not stated), the INHIBITION is -4.92%.
As to `O=C(Nc1ccccc1)C1CN(CC2CCOCC2)CC12CCOCC2` (configuration not stated), the INHIBITION came to -42.9%.
As to `Cc1noc(C)c1CN(C)C(=O)Nc1cnn(CC2CCCO2)c1` (configuration not stated), the INHIBITION turned out to be 18.4%.
With `COCCN1CCN(Cc2ccncc2)[C@H]2CS(=O)(=O)C[C@H]21`, the INHIBITION is 63.5%.
In the case of `CCc1nccn1C1CCCN(C(=O)c2cncn2-c2ccccc2)C1` (configuration not stated), the INHIBITION is on record as 32.45%.
`COC1CCN(C(=O)Nc2cc(C(F)(F)F)c[nH]c2=O)CC1`: the INHIBITION was -111%.
Take `O=S(=O)(C1CC1)N1CCC[C@]2(C[C@@H](Oc3ccccn3)CO2)C1`: the INHIBITION amounted to -49.7%.
For `CC(=O)NCCNC(=O)c1cc(COc2ccccc2)[nH]n1`, the INHIBITION turned out to be -3.83%.
Take `CN(C)CC1CN(Cc2ccc3c(c2)OCO3)Cc2nccn2C1` (configuration not stated): the INHIBITION is listed as 43.8%.
Consider `CS(=O)(=O)N[C@H]1CN(C(=O)c2cscn2)[C@@H]2CCCO[C@H]12`, for which the INHIBITION worked out at 60.2%.
With `O=C(CN1CCCC(c2ncc[nH]2)C1)NCCCN1CCCCCC1=O` (configuration not stated), the INHIBITION worked out at 45.4%.
With `Cc1ccoc1C(=O)NCCOc1ncc(Cl)cc1Cl`, the INHIBITION is reported as 52%.
In the case of `COCCn1ccc2cc(C(=O)N3CCN(S(C)(=O)=O)CC3)ccc21`, the INHIBITION is on record as -0.448%.
Next, `CS(=O)(=O)c1ccc2c(c1)N(C(=O)Cc1ccc(F)cc1)CCC2`: 47.7%; `CCn1cc(NC(=O)NCCc2ccc3c(c2)OCCO3)cn1`: -27.8%.
For `c1coc(CN2CCO[C@H]3[C@H](OCC4CCCC4)CC[C@@H]32)c1`, the INHIBITION was 47.4%.
The result for `O=C(N1CCCC1)N1CCC2(CC1)COCCN(Cc1cccnc1)C2` reads 41.6%; that for `O=S(=O)(NCc1ccccc1)N1CCN(c2ncccn2)CC1`, 31%.
With `COc1cc(C)ccc1OCCC(=O)N1CCCC1Cn1cccn1` (configuration not stated), the INHIBITION was 52.7%.
Consider `Cc1nc(CN(C)C2CCN(CCc3cccs3)C2)no1` (configuration not stated), for which the INHIBITION is given as 39.2%.
The result for `Cc1oc(-c2cccs2)nc1C(=O)N(C)C1(C#N)CCC1` reads -11.6%; that for `COCc1noc(C2(c3ccc(F)cc3)CCC2)n1`, 77.2%; that for `Brc1ccccc1-c1nnc(CNCCn2cccn2)o1`, 29.7%.
Turning to `CC(C)C(NCc1ccc(Cn2cncn2)cc1)c1ccccc1` (configuration not stated), the INHIBITION is on record as -1.33%.
For `CN(Cc1ccoc1)C(=O)C1(Oc2ccc(Cl)cc2)CCNCC1`, the INHIBITION is recorded as 11.9%.
As for `Cc1c(C(=O)NCC2CCS(=O)(=O)C2)cnn1-c1ccccc1` (configuration not stated), the INHIBITION is recorded as 57.8%.
On to `O=C(C1CCS(=O)(=O)CC1)N1CCC(Cc2ccc(F)cc2)CC1`, for which the INHIBITION is on record as 57.3%.
Take `Cn1cccc1CCC(=O)N1CCC2(CC1)c1ccccc1CC2O` (configuration not stated): the INHIBITION is 60.1%.
With `Cc1ncc(CN2CCOCC2)c2cc(C(=O)c3ccc(Br)cc3)oc12`, the INHIBITION was -21.8%.
For `Cc1nc(CN2CCCC(CCc3ccccc3C(F)(F)F)C2)co1` (configuration not stated), the INHIBITION is reported as 74.5%.
For the compound `NC(=O)CN1CCCC(c2cncc(Nc3ncccn3)n2)C1` (configuration not stated), the INHIBITION is 59%.
Next, `O=C(C1CC1)N1CCC2(COCc3cnc(NCc4ccco4)nc32)C1` (configuration not stated): -3.33%; `CC(Cn1cncn1)NCCN1CCc2ccccc2C1` (configuration not stated): 45.1%; `OC1(Cn2ccc3ncccc32)CCN(Cc2cccs2)CC1`: 64.1%.
As to `O=C(NC1CC1)C1(Cc2cc(-c3ccc(F)cc3F)no2)CCOCC1`, the INHIBITION is listed as 31.6%.
For `N#Cc1ccc(S(=O)(=O)NC(=O)C2CC(c3ccccc3)=NO2)cc1` (configuration not stated), the INHIBITION amounted to 6.09%.
Turning to `CN1CCN(c2cc(Sc3cccs3)nc(N)n2)CC1CCO` (configuration not stated), the INHIBITION is 50.2%.
Regarding `O=C(c1ccccn1)N1CCC(S(=O)(=O)c2ccccc2)C1` (configuration not stated), the INHIBITION came out at 45.5%.
On to `C=Cc1ccc(C(=O)N2CCCC(Nc3ccc(F)c(F)c3)C2)cc1` (configuration not stated), for which the INHIBITION came to 37.1%.
Next, `CCC(=O)NCC(=O)NCC1CCN(c2cc(Cl)ccc2C)C1` (configuration not stated): 23.73%.
Take `Cc1ccc(OCC(=O)NC2(C#N)CCSCC2)cc1C`: the INHIBITION is listed as 41.4%.
For `CN(C)C(=O)CN1CC[C@H]2CN(S(C)(=O)=O)C[C@@H]2C1=O`, the INHIBITION was -41.8%.
Next, `OC1(CNc2cccc(F)c2)CCNCC1`: 28.5%; `Cc1cccc(N(CC(=O)N2CCCCC2)C(=O)C2CCCO2)c1` (configuration not stated): -84.1%; `CN1CCN(C2CCN(CCOc3cccc(Cl)c3)CC2)C1=O`: 51.1%.
As for `CCOC(=O)c1cnn(-c2cc(Oc3cc(C)ccc3C)ncn2)c1N`, the INHIBITION was determined as 18.6%.
On to `CCOc1ccc(C(=O)N2C[C@@H]3CC[C@H]2CN(C(=O)C2CCC2)C3)cc1`, for which the INHIBITION is recorded as 30.3%.
As to `Cc1nc(CN2C[C@@H]3CN(C(=O)c4ccoc4C)C[C@@H]3C2)cs1`, the INHIBITION stood at 1.48%.
`COc1cc(CNCc2ccnc(N3CCCC3)c2)cc(OC)c1`: the INHIBITION was 59.6%.
The result for `CC(=O)N1CCO[C@@H]2CN(C(=O)c3cc(C)oc3C)CC[C@@H]2C1` reads 26.2%; that for `Cc1ncsc1C(=O)N(C)Cc1ccccc1`, -15.75%; that for `Cc1cccc(CN2CCc3ncnc(C)c3CC2)n1`, 6.8%.
For `Cn1c2c(c(=O)n1C)CN(C(=O)c1ccncc1F)CCC2`, the INHIBITION came to 25.8%.
`CCC(NC(=O)c1cc(CC(C)C)nn1C)c1cc(C)ccn1` (configuration not stated): the INHIBITION is -1.15%.
Turning to `Cn1nccc1C(=O)NC(C)(C)c1noc(C(C)(C)C)n1`, the INHIBITION is reported as 12.7%.
Take `CCC(=O)N(c1ccc(C(=O)OC)cc1C)C(C)C`: the INHIBITION is reported as 20.9%.
For the compound `Cc1cc2c(=O)n3c(nc2s1)CCN(Cc1cnc(C(C)C)nc1)CC3`, the INHIBITION is on record as 43.7%.
As for `Cc1cc(C)cc(CN2CCN(Cc3ccc4nonc4c3)CC2=O)c1`, the INHIBITION was 37.6%.
Next, `COc1ccc(Cl)c(-c2noc3ncn(CCC(=O)O)c(=O)c23)c1`: 25.9%.
Regarding `Cc1nc(CN2CCO[C@H]3[C@@H](OCc4ccccn4)CC[C@@H]32)cs1`, the INHIBITION worked out at 40.4%.
The result for `CC[C@@H](c1ccccc1)n1c(CN)n[nH]c1=O` reads 4.48%; that for `COc1ccccc1C1(CNc2snc(Cl)c2C#N)CCOCC1`, 53.4%.
Next, `COc1ccc(-c2csc(N)c2C#N)cc1OC`: 1.58%; `Cc1nn(C)c2nc(NCCN3CCCC(C(N)=O)C3)sc12` (configuration not stated): 20%.
As for `COCc1nc2cc(NCc3sc(C)nc3C)ccc2o1`, the INHIBITION is recorded as 65.4%.
Take `CC(=O)N1CCCN(c2nccc(-c3cn(C)nc3C)n2)CC1`: the INHIBITION was found to be 4.2%.
On to `O=C(c1c2c(N3CCCC3)ncnc2n2ccccc12)N1CCCC1`, for which the INHIBITION was 47.4%.
For `CN1CCCC(c2nccnc2-c2cccc(Cl)c2)C1` (configuration not stated), the INHIBITION amounted to 11.575%.
With `c1cnc(N2CCCC(c3n[nH]c4ncccc34)C2)nc1` (configuration not stated), the INHIBITION is -27.1%.
In the case of `COC(=O)c1ccc(Cn2cccc(C(F)(F)F)c2=O)c(OC)c1`, the INHIBITION amounted to 33.1%.
Turning to `c1ccc(CCN2CCCC2c2cncc(Nc3nncs3)n2)cc1` (configuration not stated), the INHIBITION is recorded as 11.8%.
The result for `Cc1nc(N2CCCC2)nc2c1CCN(C(=O)CN(C)C)CC2` reads 20.1%.
On to `COc1ccccc1CNCCc1cccc(C(N)=O)c1`, for which the INHIBITION is 2.22%.
Regarding `O=C1Nc2ccccc2C12CCN(c1nccs1)CC2`, the INHIBITION is on record as -15.9%.
As for `CN1CCN(C(=O)c2occc2CN2C(=O)Cc3ccccc32)CC1`, the INHIBITION was 37.9%.
Regarding `CCC(C)Nc1ccc2c(c1)C1(CCOCC1)C(=O)N2c1ccccc1` (configuration not stated), the INHIBITION is on record as 10.5%.
As to `CC(C)N1CCC(Cc2cncc(-c3cc(F)ccc3C(=O)O)n2)CC1`, the INHIBITION was 41.2%.
For the compound `COc1ccc(OC)c(-c2cc(C(=O)NCC3(CO)CC3)n(C)n2)c1`, the INHIBITION is listed as 6.54%.
As to `CCc1ncc2c(n1)CN(CC(=O)Nc1cccnc1)CC2`, the INHIBITION is recorded as 19.4%.
As to `C[C@H](NC(=O)C1CC1)c1nc2cc(-c3ccc(F)cc3)ncn2n1`, the INHIBITION is listed as 49.6%.
With `CCNC(=O)[C@@H]1C[C@H](N)CN1Cc1ccc(-c2ccccc2C#N)o1`, the INHIBITION came to 47.1%.
On to `CCc1nc(C2CCCN2Cc2nc(C3CC3)no2)no1` (configuration not stated), for which the INHIBITION was found to be -34.9%.
Turning to `c1ncn(CC2CN(Cc3csc(C4CCCC4)n3)CCO2)n1` (configuration not stated), the INHIBITION came out at 58.3%.
Turning to `CCn1cc(NC(=O)NCC(C)N2CCCC2)cn1` (configuration not stated), the INHIBITION was 31.8%.
In the case of `NC(=O)CN1CCCN(C(=O)Cc2ccc(Br)cc2)CC1`, the INHIBITION was 54.4%.
As for `CNC(=O)c1cc2c(nc1N(C)C)CCN(S(=O)(=O)C1CC1)CC2`, the INHIBITION was 9.3%.
Consider `CN(CC(F)(F)F)C(=O)CNC(=O)N1CCCC(N(C)C)C1` (configuration not stated), for which the INHIBITION was determined as 53.3%.
Consider `CCN1CC[C@@]2(C(=O)N(C)C)CCN(S(=O)(=O)c3ccccc3)CC[C@@H]12`, for which the INHIBITION is -89.8%.
Next, `Cn1cccc1C(=O)N1CCc2ncnc(C3CC3)c2CC1`: 35.8%.
